Only some compounds are listed: those with a hit (about 2.2% of all), similar ones and a draw of the others.
aSyn yeast inh – alpha-synuclein toxicity inhibition in yeast; Yeast expressing alpha-synuclein, growth rescue, BacTiter-Glo, 24 h; Potency, µM (series often up to 46.1 µM), for the others: at the top dose growth rescue (activation), most hits filed as activators; AID 652106; hit rate 0.14% among 370,000; further: % of control where 0% means no effect; nearly all actives have a fitted effect of over 65% in size
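Readout is rescue of growth in alpha-synuclein-expressing yeast, so inhibitors of toxicity appear as activators. Growth after 24 hr at 30 deg C in galactose medium is quantified by luminescence.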
TDP-43 yeast inh – inhibitors of TDP-43 toxicity in yeast. TDP-43 expressing yeast growth rescue, BacTiter-Glo, 24 h. Potency, µM (series often up to 46.1 µM), for inactives: at the top dose growth rescue (activation), most hits filed as activators. hit rate 1.8% among 410,000. AID 652104; further: % of control where 0% means no effect; nearly all actives have a fitted effect of over 50% in size
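Yeast cells expressing TDP-43 under galactose induction are exposed to compounds for 24 hr at 30 deg C. BacTiter-Glo luminescence measures growth, so protective compounds score as activators.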
FUS suppressor – FUS proteinopathy suppression in yeast; Potency, µM (top dose mostly 76.6 µM), hits mostly activators; S. cerevisiae FUS-expressing, growth rescue, OD600, 24 h; hit rate 0.24% among 390,000; AID 1347120;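 further: plate controls were DMSO vehicle for no effect and reference control for full effect; nearly all actives have a fitted effect of over 55% in size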
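Steps: raffinose overnight preculture; dilution to OD 0.005 in 2% galactose minimal medium; compound addition (concentration series); 24hr at 30C, 99% humidity; absorbance read at 600 nm.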
Abeta rescue – compounds reversing amyloid beta toxicity in yeast; hit rate 0.063% among 410,000; Potency, µM (series often up to 46.1 µM), most hits filed as activators; yeast expressing A-beta42, growth rescue, OD600, 48 h; response scale: 0% DMSO, 100% iron-clioquinol control; further: nearly all actives have a fitted effect of over 55% in size
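Yeast growth medium received pinned compounds, then yeast cells expressing toxic A-beta were added; plates incubated at 30 C for 48 hr. Growth read as absorbance at 600 nm, normalized to DMSO and equimolar FeCl3 plus clioquinol controls.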
Mito fusion yeast – mitochondrial division inhibition or fusion activation; S. cerevisiae fusion-defective mutant growth rescue, CellTiterGlo 48 h; Potency, µM (top dose mostly 46.1 µM), for the others: at the highest dose growth rescue (activation), usual class: activators; hit rate 0.23% among 320,000; further: % of control where 0% means no effect; nearly all actives have a fitted effect of over 45% in size
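Compounds are tested for their ability to restore growth of mitochondrial fusion-defective yeast strains at non-permissive 37C in YPEG medium over 48 hours. Viability is quantified by luciferase luminescence.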
Active calls of the source: *; i = inactive; ? = inconclusive; nt = no result shown; ! = repeats disagree; [ ] = remark or other dose. The call rests on the fitted dose curve; in most records, active means well fitted curve in the direction sought with a large enough effect; inconclusive means small, poorly fitted or top-dose-only effect, or another doubt; inactive means no such curve, though single readings can be large; an effect the other way counts as inactive or inconclusive. Potency means the concentration at half of the fitted maximal effect.

SMILES	aSyn yeast inh	TDP-43 yeast inh	FUS suppressor	Abeta rescue	Mito fusion yeast
O=C(OCCN1CCCC12CCC(c1ccccc1)CC2)c1ccccc1 (stereo not drawn)	nt	nt	i	nt	nt
Clc1ccc(CSc2nnc(-c3ccncc3)o2)cc1	nt	6.3µM*	i	i	8%
O=C(Nc1nc(-c2cccs2)cs1)c1ccc(Cl)s1	-34%	3.5µM*	i	i	8%
COc1cccc(CNC(=O)CN2CCCc3ccccc32)c1OC	nt	nt	i	nt	nt
COc1cc(C2NC(=O)c3ccccc3O2)cc(OC)c1OC (stereo not drawn)	-16%	8%	i	i	0%
O=C(Nc1nnc(SCC(=O)N2CCOCC2)s1)C1CC(=O)N(c2ccccc2)C1 (stereo not drawn)	17%	-16%	i	i	1%
O=C(N/N=C/c1cc([N+](=O)[O-])cc(Br)c1O)C12CC3CCC(CC(C3)C1)C2	0%	4.5µM*	i	i	0%
CCCCNc1nc(N(C)c2ccccc2)nc(-n2ccnc2)n1	28%	14µM*	i	i	-1%
Cc1cccc(C)c1-n1ncc(C(=O)NCCCN2CCC(C)CC2)c1C1CCN(C(=O)OC(C)(C)C)CC1	nt	-2%	i	i	nt
CCC(C)Cn1c(/C=C/c2ccccc2)nc2ccccc21 (stereo not drawn)	nt	14µM*	i	i	nt
Cc1cccc(C(=O)N2CCN=C2SCc2ccc([N+](=O)[O-])cc2)c1	4%	10µM*	i	i	-5%
Cn1ncc2c(Nc3cc(C(F)(F)F)ccc3Cl)ncnc21	nt	14µM*	i	i	nt
O=S1(=O)c2ccccc2N(Cc2ccccc2Cl)c2ccccc21	nt	6.3µM*	i	i	nt
CC(=O)CC[C@H]1CC[C@]2(CCCN(C(=O)c3ccno3)C2)O1	nt	nt	i	nt	nt
CC(C)CS(=O)(=O)c1oc(-c2ccc(F)cc2)nc1S(=O)(=O)c1ccccc1	nt	20µM*	i	i	nt
COc1ccc(CC(=O)Nc2cc(-c3cn4cccnc4n3)ccc2OC)cc1	nt	9%	i	i	nt
COC(=O)[C@@]12CCCCC3=C1N(CCC3)C(=O)[C@H]2CC(=O)N1CCSCC1	nt	nt	i	nt	nt
COc1cccc(C2CC(c3c(-c4ccccc4)c4cc(Cl)ccc4[nH]c3=O)=NN2S(C)(=O)=O)c1OC (stereo not drawn)	14%	-2%	35µM*	i	3%
COc1ccc(S(=O)(=O)NCc2cccn2Cc2cccc(C)c2)cc1OC	nt	35µM*	i	i	nt
CC(C)Sc1nc(N)nc(-c2cccs2)c1C#N	0%	18µM*	i	i[9.22 µM]	?
CCCN1CNc2c(c(=O)[nH]c(=S)n2CCc2c(C)cccc2C)C1	-2%	nt	nt	nt	nt
COc1cccc(N2CC(NC(=O)c3ccc(S(=O)(=O)N4CCCC4)cc3)CC2=O)c1 (stereo not drawn)	nt	20%	i	i	nt
O=[N+]([O-])c1cc(Cl)c2cccnc2c1O	?	?	i	i	?
Cc1cccc(Oc2coc3cc(OCC(=O)NC4CCCCC4)ccc3c2=O)c1	nt	11%	i	i	nt
CCc1nc2ccc(C(=O)Nc3cc(-c4ccccc4)ccc3OC)cn2c1N(CC)Cc1cccc(Br)c1	0%	16µM*	?	i	nt
SMILES	aSyn yeast inh	TDP-43 yeast inh	FUS suppressor	Abeta rescue	Mito fusion yeast
COc1ccc(NC(=S)N2CCC(c3ccc(C)cc3)C2)cc1 (stereo not drawn)	9%	8%	i	?	-5%
COC(=O)CCC(=O)OC1(C)C(=O)C2=COC(c3ccc(OC)cc3)=CC2=C(Br)C1=O (stereo not drawn)	-69%	?	i	i	3%
COC(=O)c1c(-c2ccc(Cl)cc2)noc1N1CCN(c2ccc(F)cc2)CC1	nt	6%[9.22 µM]	i	i	nt
Brc1ccc(CSc2ccc3nnc(-c4ccccn4)n3n2)cc1	0%	?	i	i	-1%
CN(C)CCOC1c2ccccc2CCc2ccc3ccccc3c21 (stereo not drawn)	?	16µM*	i	i	nt
CCCCN1C(=O)CN(C2CCCCCC2)C(=O)C1c1ccc(OC(C)C)c(OC)c1 (stereo not drawn)	nt	-2%	i	i	nt
O=C(O)CN1C(=O)CSC1=S	13%	3%	i	i	9%
CC(=O)NC1CCCC1C#N (stereo not drawn)	-11%	nt	nt	nt	nt
Cc1cccc(C)c1NC(=O)C(C1CC1)n1c(=O)c(-c2ccccc2)nc2ccccc21 (stereo not drawn)	?	13µM*	i	i	nt
Clc1ccc(CSc2nnc(-c3cccs3)o2)cc1Cl	nt	nt	i	nt	nt
COc1cc(/C=C/[N+](=O)[O-])ccc1OC(=O)/C=C/c1ccc(F)cc1	-18%	0.71µM*	i	i	-11%
CC(=O)c1ccccc1OCCn1nnc(-c2ccc(C)cc2)n1	12%	25µM*	i	i	21%
COc1c(F)cccc1C1=CC(=O)C[C@H](c2ccc3c(c2)OCO3)C1	10%	22µM*	i	i	?
O=C(Nc1ccc(Oc2ccccc2)cc1)c1csc(COCCO)n1	3%	13µM*	i	i	nt
Cc1ccc(N2CCN(C(=O)c3nn(C)c4c3CS(=O)(=O)c3ccccc3-4)CC2)c(C)c1	5%	?	22µM*!	i	11µM*
Cc1nc2n(c(=O)c1CCN1CCC(c3noc4cc(F)ccc34)CC1)CCC[C@H]2O	0%	nt	nt	nt	nt
OC[C@@H]1CN(Cc2ccccc2)C[C@H](n2cnc3c(N4CCN(c5ccccc5)CC4)ncnc32)O1	27%	17%	20µM*	i	nt
O=C(Nc1ccccc1)/C(=C/c1ccccc1)c1ccccc1	-6%	13µM*	i	i	1%
COc1ccccc1C1CC(c2c(-c3ccccc3)c3cc(Cl)ccc3[nH]c2=O)=NN1S(C)(=O)=O (stereo not drawn)	-1%	-2%	?	i	6%
Cc1ccc(C(=O)N2CCn3c4c(c5cc(C)ccc53)CCCC42)cc1 (stereo not drawn)	nt	-2%	?	i	nt
CC[n+]1c(/C=C/C=C2/N(C)c3ccccc3C2(C)C)sc2ccccc21	-82%	nt	nt	nt	-40%
CC(C)CCNC(=O)CCCOc1ccccc1	-2%	9%	i	i	1%
O=C(CSc1nc2ccccc2n1CC(=O)N1CCCC1)NCc1ccc2c(c1)OCO2	1%	-7%	i	i	2.8µM*
COc1cccc(-n2cc(C(=O)NCCc3ccc(C)cc3)c3ccccc3c2=O)c1	nt	0%	i	i	nt
Cc1ccsc1/C=N/NC(=O)CSCc1ccc(Cl)cc1	?	14µM*	i	i	8%
CCCCCOC(=O)Cc1c(O)c2ccccc2n(C)c1=O	13%	11µM*	i	i	1%
O/N=C(/C[n+]1cccc(Br)c1)c1ccc2ccccc2c1	0%	nt	nt	nt	nt
c1ccc(-c2onc3cc4c(cc23)OCCO4)cc1	-1%	35µM*	i	i	1%
COc1ccc(CNC(=O)c2cc3c(=O)n(Cc4cccs4)ccc3nc2C)cc1	nt	-2%	i	i	nt

Bioassay records deposited in PubChem by National Center for Advancing Translational Sciences (NCATS).
